Source: PubChem
Pf growth 96h – Primary qHTS for delayed death inhibitors of the malarial parasite plastid, 96 hour incubation. P. falciparum luciferase reporter growth, 96 h. Potency, µM (top dose mostly 28.7 µM), for the others: at the top dose activity change, negative = inhibition, hits mostly inhibitors. hit rate 6.9% among 320,000. AID 504834, 2011; also: % is scaled to controls: 0 for no effect and ±100 for the full control effect
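Compounds incubated with erythrocytes infected by luciferase-expressing P. falciparum (2% hematocrit, 0.05% parasitemia final) for 96 hours, 37 C in 5% CO2. Growth inhibition scored as decreased luciferase luminescence.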
AmpC no deterg – qHTS Inhibitors of AmpC Beta-Lactamase (assay without detergent); AmpC nitrocefin hydrolysis, absorbance 480 nm, 0.0001% Triton; Potency, µM (top dose mostly 57.1 µM), inactives show at the top dose activity change, negative = inhibition, usual class: inhibitors; hit rate 0.52% among 330,000; AID 485341, 2010;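 also: plate controls were no compound for no effect and no enzyme for full effect; nearly all actives have a fitted effect of over 20% in size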
Target sequence (P00811 whole entry, looked up): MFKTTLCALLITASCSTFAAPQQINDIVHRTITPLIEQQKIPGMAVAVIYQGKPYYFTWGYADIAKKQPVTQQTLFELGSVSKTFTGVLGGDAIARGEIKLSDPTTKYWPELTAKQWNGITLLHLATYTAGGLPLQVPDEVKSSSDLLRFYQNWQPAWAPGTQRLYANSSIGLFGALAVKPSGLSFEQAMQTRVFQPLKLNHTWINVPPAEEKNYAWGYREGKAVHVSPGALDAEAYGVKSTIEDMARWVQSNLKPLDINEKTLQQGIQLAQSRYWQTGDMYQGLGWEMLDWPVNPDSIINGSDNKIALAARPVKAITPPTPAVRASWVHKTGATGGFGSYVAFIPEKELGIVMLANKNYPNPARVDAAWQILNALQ
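AmpC (5.3 nM in the dispensed reagent) in 20 mM phosphate pH 7.0 with 0.01% (detergent screen) or 0.0001% Triton X-100 was preincubated with compounds for 15 min at room temperature. Nitrocefin was then added from an 800 uM solution, and hydrolysis was followed at 480 nm.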
Sm TGR block – qHTS Assay for the Inhibitors of Schistosoma Mansoni Peroxiredoxins; Schistosoma mansoni thioredoxin glutathione reductase (TGR), Q962Y6; Potency, µM (top dose mostly 114 µM), without a hit: at the highest dose activity change, negative = inhibition, usual class: inhibitors; hit rate 3% among 360,000; purified TGR, DTNB reduction, TNB absorbance 405 nm; also: % is scaled to controls: 0 for no effect and ±100 for the full control effect; nearly all actives have a fitted effect of over 60% in size
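First, TGR (20 nM dispensed) and NADPH were mixed with compound. Second, a 15 min room-temperature incubation followed. Third, further NADPH and then DTNB were added to start the reaction. Finally, TNB absorbance was monitored kinetically.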
Pf growth 48h – Primary qHTS for delayed death inhibitors of the malarial parasite plastid, 48 hour incubation | P. falciparum luciferase growth in erythrocytes, 48 h | Potency, µM (titrated, usually from 28.7 µM), inactives show at the highest dose activity change, negative = inhibition, hits mostly inhibitors | hit rate 5.9% among 310,000 | AID 504832, 2011; also: % is scaled to controls: 0 for no effect and ±100 for the full control effect
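Parasite viability was followed by luminescence of a genomically integrated firefly luciferase. Cultures held 0.1% parasitemia at 2% hematocrit (final), incubated under 5% CO2 at 37 C.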
SARS PLpro yeast – qHTS of Yeast-based Assay for SARS-CoV PLP | Potency, µM (series often up to 32.9 µM), for inactives: at the top dose activity, positive = growth rescue, hits mostly activators | AID 485353, 2010 | S. cerevisiae expressing SARS-CoV PLpro, growth rescue | hit rate 0.19% among 330,000; calls by dose curve; also: 0% is about no effect; nearly all actives have a fitted effect of over 55% in size
AmpC inh detg – qHTS Inhibitors of AmpC Beta-Lactamase (assay with detergent). Potency, µM (titrated, usually from 114 µM), inactives show at the top dose activity change, negative = inhibition, actives largely listed as inhibitors. hit rate 0.041% among 370,000. AmpC hydrolysis of nitrocefin, absorbance 480 nm, 0.01% Triton. P00811;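 also: 0% = no-compound wells and -100% = no-enzyme wells; nearly all actives have a fitted effect of over 25% in size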
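20 mM phosphate pH 7.0 + 0.01% (detergent screen) or 0.0001% Triton X-100; 5.3 nM AmpC reagent; cpd preinc 15 min RT; nitrocefin (800 uM stock) to start; A480 q20 s × 4 min; Activity was normalised to no-enzyme and no-compound control wells.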
An asterisk follows results filed as active; [ ] = dose if it differs, or a comment. Sampled rows, rich in hits. Any-hit rate of the full collection: about 12%. Unless noted, calls follow the shape of the dose curve; as a rule, active = well fitted curve in the direction sought with a large enough effect; inconclusive = small, poorly fitted or top-dose-only effect, or another doubt; inactive = no such curve, though single readings can be large; an effect the other way counts as inactive or inconclusive. Potency is read from the fitted curve at half-maximal effect.

How did COc1ccc(/C=N/NC(=O)c2cccc([N+](=O)[O-])c2)cc1OC(=O)c1ccccc1 do in these assays?
AmpC no deterg: -10%; Sm TGR block: -9%; Pf growth 48h: -5%; SARS PLpro yeast: -4%; AmpC inh detg: 0%

Results for COc1ccc(NC(=O)C(CC(=O)O)Cc2ccc(Br)cc2)cc1 (stereo unspecified) ?
Pf growth 96h: inconclusive; AmpC no deterg: -17%; Sm TGR block: -9%; Pf growth 48h: 4%; SARS PLpro yeast: -3%; AmpC inh detg: inconclusive

How did O=C(Nc1cccs1)OCCN1CCN(Cc2ccccc2)CCC1=O do in these assays?
Pf growth 96h: 1%; AmpC no deterg: -22%; Sm TGR block: -9%; Pf growth 48h: 6%; SARS PLpro yeast: -9%; AmpC inh detg: -9%

How did COc1cccc(-n2c(SCC(=O)NCCC3=CCCCC3)nc3n[nH]c(C)c3c2=N)c1 do in these assays?
Pf growth 96h: inconclusive; AmpC no deterg: 3%; Sm TGR block: 5%; Pf growth 48h: 9.3µM*; SARS PLpro yeast: 2%; AmpC inh detg: 3%

What do the screens show for `CCOc1ccc(-n2c(SCC(=O)N3CCCCC3)nc3c([nH]c4ccccc43)c2=O)cc1`?
Sm TGR block: 8%; AmpC inh detg: 7%

How did COc1cccc2c1-c1c(O)cccc1C2=O do in these assays?
Pf growth 96h: 6%; AmpC no deterg: -18%; Sm TGR block: -6%; Pf growth 48h: -2%; SARS PLpro yeast: -2%; AmpC inh detg: -12%

How did O=C(CCN1C(=O)c2ccccc2S1(=O)=O)Nc1ccc(C(=O)O)cc1 do in these assays?
Pf growth 96h: 10µM*; AmpC no deterg: -9%; Sm TGR block: 4%; Pf growth 48h: 36%; SARS PLpro yeast: 0%; AmpC inh detg: -5%

What do the screens show for `CC1(C)Cc2c(c(N3CCOCC3)nc3snc(NC(=O)c4ccccc4)c23)CO1`?
Pf growth 96h: 8.3µM*; AmpC no deterg: -12%; Sm TGR block: -8%; SARS PLpro yeast: -12%; AmpC inh detg: -7%

How did OC[C@@H]1CCCN1Cc1cn(-c2ccccc2)nc1-c1ccc2c(c1)OCO2 do in these assays?
Pf growth 96h: 357%; AmpC no deterg: 1%; Sm TGR block: 17%; Pf growth 48h: 13µM*; SARS PLpro yeast: -1%; AmpC inh detg: 7%

What do the screens show for `CCOC(=O)N1CCC(NC(=O)c2ccc3c(c2)N(C)CCS3)CC1`?
Pf growth 96h: inconclusive; AmpC no deterg: 44%; Sm TGR block: -25%; Pf growth 48h: 12µM*; SARS PLpro yeast: 3%; AmpC inh detg: -5%

What do the screens show for `COc1ccccc1CNc1cc(C)nc2nc(-c3ccc(C)cc3)nn12`?
Sm TGR block: 2%; AmpC inh detg: 5%

What do the screens show for `COc1ccc(-c2nn(-c3ccccc3)cc2/C=N/N=C(N)N)cc1OC`?
Pf growth 96h: 1.9µM*; AmpC no deterg: -9%; Sm TGR block: -2%; Pf growth 48h: 1.7µM*; SARS PLpro yeast: 5%; AmpC inh detg: 1%

What do the screens show for `CCC1=Nc2cc(C(=O)NCc3ccco3)ccc2Sc2ccc(Cl)cc21`?
Pf growth 96h: 39%; AmpC no deterg: -21%; Sm TGR block: inconclusive; Pf growth 48h: 1.5µM*; SARS PLpro yeast: -14%; AmpC inh detg: -8%

What do the screens show for `CCN(C(=O)CSc1nc2n[nH]c(C)c2c(=N)n1-c1cccc(OC)c1)c1cccc(C)c1`?
Sm TGR block: -32%; AmpC inh detg: 9%

What do the screens show for `O=c1c2cc(NC(=S)NCc3cccnc3)ccc2nc2n1CCCCC2`?
Pf growth 96h: 4%; AmpC no deterg: -23%; Sm TGR block: 56µM*; Pf growth 48h: 42%; SARS PLpro yeast: -6%; AmpC inh detg: -2%

What do the screens show for `CCC(C(=O)Nc1nccs1)c1ccccc1` (stereo unspecified)?
Pf growth 96h: -20%; AmpC no deterg: -19%; Sm TGR block: -33%; Pf growth 48h: inconclusive; SARS PLpro yeast: 3%; AmpC inh detg: -14%

How did O=C(Oc1ccc2ccc(OC(=O)N3CCOCC3)cc2c1)N1CCOCC1 do in these assays?
Pf growth 96h: 10µM*; AmpC no deterg: -5%; Sm TGR block: 4%; Pf growth 48h: 47%; SARS PLpro yeast: 4%; AmpC inh detg: 4%

What do the screens show for `Clc1ccc2nc(C3CCN(Cc4ccccc4)CC3)[nH]c2c1`?
Pf growth 96h: inconclusive; AmpC no deterg: -27%; Sm TGR block: 2%; Pf growth 48h: -20%; SARS PLpro yeast: -1%; AmpC inh detg: -3%

What do the screens show for `CCC1=Nc2cc(C(=O)NC3CCCC3)ccc2Sc2ccc(Cl)cc21`?
Sm TGR block: 6%; AmpC inh detg: 13%

How did Cc1cccc(N(C(=O)Cn2nnc3ccccc32)C(C(=O)NC(C)(C)C)c2ccsc2)c1C (stereo unspecified) do in these assays?
Pf growth 96h: inconclusive; AmpC no deterg: 0.22µM*; Sm TGR block: 2%; Pf growth 48h: inconclusive; SARS PLpro yeast: inconclusive; AmpC inh detg: 0%

What do the screens show for `Cc1ccc(S(=O)(=O)Cc2ccc(C(=O)N3CCN(c4cc(C)ccc4C)CC3)o2)cc1`?
Pf growth 96h: 12%; AmpC no deterg: -18%; Sm TGR block: 1%; Pf growth 48h: inconclusive; SARS PLpro yeast: 2%; AmpC inh detg: -11%

Results for CCCCN1CCCc2cc(CN(CCCN3CCOCC3)C(=O)Nc3ccc(CC)cc3)ccc21 ?
Sm TGR block: -22%; AmpC inh detg: 6%

How did Cc1ccc(CN2CCC(c3nc4ccc(Cl)cc4[nH]3)CC2)cc1 do in these assays?
Pf growth 96h: inconclusive; AmpC no deterg: -11%; Sm TGR block: 15%; Pf growth 48h: 8.3µM*; SARS PLpro yeast: 1%; AmpC inh detg: -2%

What do the screens show for `CCOC(=O)C1=C2NC(=O)c3ccccc3N2C(=O)C1`?
Pf growth 96h: 39%; AmpC no deterg: 6%; Sm TGR block: inconclusive; Pf growth 48h: 3%; SARS PLpro yeast: -1%; AmpC inh detg: -2%
